From PubChem
OTUD3 block = inhibitors of human OTUD3 deubiquitinase. OTU domain-containing protein 3 (Homo sapiens), Q5T2D3. purified OTUD3, Ub-rhodamine fluorescence, 2 h. inhibition, % at 25 µM. 47,000 tested, 0.7% active
USP7 block = inhibitors of human USP7 deubiquitinase; inhibition, % at 20 µM; purified USP7, Ub-rhodamine cleavage fluorescence; AID 1645854, 2021; Ubiquitin carboxyl-terminal hydrolase 7 (Homo sapiens), Q93009; 47,000 tested, 0.3% active
UCHL1 block = inhibitors of human UCHL1 deubiquitinase; purified UCHL1, Ub-rhodamine cleavage fluorescence; AID 1645859, 2021; 47,000 tested, 0.2% active; inhibition, % at 20 µM
Target sequence (P09936 whole entry, looked up): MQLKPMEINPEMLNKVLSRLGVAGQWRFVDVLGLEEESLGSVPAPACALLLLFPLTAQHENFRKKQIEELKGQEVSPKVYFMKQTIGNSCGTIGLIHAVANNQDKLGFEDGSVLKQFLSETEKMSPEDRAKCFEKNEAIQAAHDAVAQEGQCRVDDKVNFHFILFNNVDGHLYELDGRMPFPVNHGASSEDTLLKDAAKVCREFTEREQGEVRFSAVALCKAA
Each line names hits and unclear results; the compound was inactive in the other large screens. An excerpt weighted towards active compounds, which were near 1.1% of everything screened. No stated cut-off is given here; in the data, active means inhibition above about 30%; inactive means the rest.

Cc1nsc(NC(=O)COc2ccc(C(C)C)cc2)n1	none
Cc1cc(NC(=O)c2ccccc2F)ccc1-c1cc2ccccc2oc1=O	none
Cc1ccc([N+](=O)[O-])cc1S(=O)(=O)Nc1cc2sc(=O)oc2c2ccccc12	OTUD3 block 33
CC(C)(C)n1ncc2c(=O)n(CC(=O)N3CCCc4ccccc43)cnc21	USP7 block 45
O=C(COC(=O)CC1CCCCC1)Nc1cccc(S(=O)(=O)N2CCCCC2)c1	none
CCN1C(SCc2ccccc2F)=NS(=O)(=O)c2ccccc21	none
Cc1cccc(OCc2nc(-c3ccnc(N4CCCC4)c3)no2)c1	none
COc1ccc(NC(=O)[C@H](C)NC(=O)c2cc3c(OC)cccc3[nH]2)cc1Cl	OTUD3 block 88, USP7 block 39
COc1ccc(CC(=O)Nc2cccc(N3CCCS3(=O)=O)c2)cc1OC	none
CCCCCCCCCCCCCCCc1cc(O)cc(O)c1	none
Cc1ccc(-c2nc(NC(=O)COc3ccc(Cl)cc3)no2)cc1	USP7 block 64
CC(=O)C1=C(O)[C@@]2(O)C(=O)c3c(c(C)c4ccc(C)c(O)c4c3O)C[C@H]2[C@@H](N)C1=O	OTUD3 block 51, USP7 block 50, UCHL1 block 53
CCn1c(COc2cccc(C(F)(F)F)c2)nnc1SCc1ccc(Cl)cc1	none
CC(Sc1nnc(-c2ccccc2F)n1Cc1ccccc1)C(=O)N1CCc2ccccc21 (configuration not stated)	none
CN(C(=O)c1cccs1)c1nc2c(s1)CCc1occc1-2	none
COc1ccccc1N1CCN(CC(O)c2c[nH]c3ccc(F)cc23)CC1 (configuration not stated)	none
COc1cc2c(cc1OC)-c1cc(NCC(C)C)nc(=O)n1CC2	none
COC(=O)c1ccc(C2(C#N)C(=O)Nc3ccccc32)cc1 (configuration not stated)	none
CCOC(=O)c1sc2nc(C)nc(NCc3ccccn3)c2c1C	none
Cc1cccc(C)c1NC(=O)CCc1nc(CSc2nc3ccccc3o2)no1	none
COc1ccc(/C=C/C(=O)N2CCc3ccccc32)cc1S(=O)(=O)N1CCOCC1	OTUD3 block 54
Cc1ccc(CNC(=O)CCCCCn2c(=O)c3sccc3n(CC(=O)c3ccc(Cl)cc3)c2=O)cc1	none
CN(C)Cc1ccc(C(=O)Nc2ccc(-c3nccs3)cc2)cc1	none
COc1ccc(-c2cc3nc([C@H](C)NC(=O)COc4ccccc4F)nn3cn2)cc1	none
O=C(c1ccc2occc2c1)N1CCC(S(=O)(=O)c2ccc(-c3ccco3)cc2)CC1	USP7 block 52, UCHL1 block 52
COc1ccc(CN(C(=O)c2cc(-c3ccc(C)cc3)on2)C2CCS(=O)(=O)C2)cc1 (configuration not stated)	none
COc1ccc2c(C)c(CC(=O)N3CCC[C@H]3C(=O)O)c(=O)oc2c1C	OTUD3 block 32
CCCCCCCC/C=C\CCCCCCCc1cc(O)cc(O)c1C(=O)O	none
O=C(NCc1cccnc1)[C@H]1CC[C@@H]2[C@@H](CCN2C2CCOCC2)O1	none
CC(C)N1C[C@@H]2C[C@H](NS(=O)(=O)c3cccc(C#N)c3)CN2Cc2ccccc21	none
Cc1ccccc1CNC(=O)CN1C(=O)CSc2cccn2-c2ccccc21	none
Cn1cccc1C(=O)N1C[C@H](OCC2CCOCC2)[C@H]2COC[C@H]21	none
CC1CCN(C(=O)c2ccc(CSc3nc4ccncc4n3Cc3ccccc3)cc2)CC1	none
CC(C)(C)C(=O)C1C2C(=O)N(c3ccc4c(c3)OCO4)C(=O)C2C2c3ccccc3C=CN12 (configuration not stated)	OTUD3 block 55
Cn1nccc1C(=O)N[C@@H]1C[C@@H](Oc2ccccc2)[C@H](O)[C@H]1N1CCC(O)CC1	none
O=C(Nc1ccccc1-c1nc2ccccc2[nH]1)c1sc2ccccc2c1Cl	USP7 block 32
Cc1c(C(=O)N(C)c2nc3c(s2)CCc2occc2-3)oc2ccccc12	OTUD3 block 36
Cc1nc(-c2ccc3c(c2)nnn3CCN2CCOCC2)no1	OTUD3 block 41
COc1cccc(-c2cn3c(-c4ccccc4)c(-c4ccccc4)nc3n2-c2cccc(Cl)c2)c1	none
Cc1cc(NC(=O)Cn2c(=O)n(CC3CCC(C(=O)NCCc4ccccc4)CC3)c(=O)c3ccccc32)n[nH]1 (configuration not stated)	OTUD3 block 36
O=S(c1ccc2ccccc2c1)c1cnns1 (configuration not stated)	OTUD3 block 34
COCCn1ccc2ccn(Cc3nc(-c4cccnc4)no3)c(=O)c21	none
